HT1080-NT tox = kills 2HG-producing HT-1080-NT fibrosarcoma cells. HT-1080-NT fibrosarcoma viability, CellTiter-Glo ATP luminescence, 48 h. Potency, µM (top dose mostly 46.1 µM), hits mostly cytotoxic. 360,000 compounds, 1.6% hits. AID 686970;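 further: NT is the 2HG producing partner of a matched IDH1 knockdown line; nearly all actives have a fitted effect of over 55% in size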
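Compounds were tested in concentration-response format on HT-1080-NT cells for 48 hours at 37 degrees C. Cell viability came from CellTiter-Glo luminescence; curves were classified by r2, response magnitude and activity.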
MCF10A rereplic = inducers of DNA re-replication in MCF 10A breast cells; MCF 10A DNA re-replication, Hoechst nuclear intensity, 48 h; 350,000 compounds, 2.9% hits; Potency, µM (series often up to 46.1 µM), hits mostly activators; further: nearly all actives have a fitted effect of over 50% in size
SW480 rerep = induces DNA re-replication in SW480 colon adenocarcinoma cells | SW480 DNA re-replication, Hoechst DNA content imaging, 48 h | Potency, µM (highest dose often 46.1 µM), most hits filed as activators | 340,000 compounds, 1.8% hits | AID 624297; further: nearly all actives have a fitted effect of over 55% in size
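Image-based DNA-content assay: after two days of treatment, nuclei were labelled with the DNA dye Hoechst and imaged, and hits were compounds raising the count of nuclei showing high fluorescence intensity.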
HT1080 IDH1KD tx = toxicity to HT-1080 IDH1 knockdown cells (counter line) | 360,000 compounds, 2% hits | Potency, µM (titrated, usually from 46.1 µM), most hits filed as cytotoxic | HT-1080 IDH1 knockdown viability, ATP luminescence, 48 h
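Luminescent ATP read-out (CellTiter-Glo, 10 min at room temperature) after 48 h compound exposure at 37 °C gave viability of IDH1-knockdown HT-1080 cells. Activity was normalised to DMSO and cell-free wells, then fitted as concentration-response curves.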
KB-V1 cytotox = kills drug-selected multidrug resistant KB-V1 cells. KB-V1 MDR cells viability, CellTiter-Glo, 72 h. Potency, µM (series often up to 46.1 µM), most hits filed as cytotoxic. 400,000 compounds, 3.4% hits. AID 1347076; further: nearly all actives have a fitted effect of over 60% in size
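KB-V1 cells (P-gp-expressing MDR subline of KB-3-1) in phenol-red-free DMEM with 10% FBS were exposed to library compounds over a concentration series for 72 h at 37 degrees C. Viability read by CellTiter-Glo luminescence; concentration-effect curves fitted after normalization.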
KB-3-1 tox = KB-3-1 parental cell cytotoxicity; KB-3-1 viability, CellTiter-Glo ATP luminescence, 72 h; Potency, µM (series often up to 46.1 µM), most hits filed as cytotoxic; 400,000 compounds, 1.4% hits; AID 1347075; further: nearly all actives have a fitted effect of over 60% in size
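Here the drug-naive KB-3-1 line serves as comparator for MDR sub-line selectivity; cells received compound titrations, 72 h at 37 °C, then CellTiter-Glo readout.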
Each line names hits and unclear results; the compound was inactive in the other large screens. An excerpt weighted towards active compounds, which were near 7.9% of everything screened. The call rests on the fitted dose curve; in most records, active means well fitted curve in the direction sought with a large enough effect; inconclusive means small, poorly fitted or top-dose-only effect, or another doubt; inactive means no such curve, though single readings can be large; an effect the other way counts as inactive or inconclusive.

Cc1nc(C)c(Oc2ccc(Cl)cc2Cl)c(=O)[nH]1	none
CCCCCC(=O)Nc1nc2ccccc2[nH]1	HT1080-NT tox inconclusive, SW480 rerep inconclusive, HT1080 IDH1KD tx inconclusive, KB-V1 cytotox inconclusive, KB-3-1 tox 23.1µM
NC(Cc1ccc(C(F)(F)F)cc1)c1csc(Nc2ncccn2)n1 (stereo not given)	HT1080-NT tox inconclusive, HT1080 IDH1KD tx inconclusive (no result: MCF10A rereplic, SW480 rerep)
Clc1ccc(-c2nc3ccc(Br)cn3c2Cc2ccccc2)cc1	none (no result: MCF10A rereplic, SW480 rerep)
CCc1cccc(Nc2c3c(nc4ncnn24)CCC3)c1	KB-V1 cytotox 18µM
COc1ccc(-c2nnnn2-c2ccccc2OC)cc1	HT1080-NT tox inconclusive, MCF10A rereplic inconclusive, SW480 rerep inconclusive, HT1080 IDH1KD tx inconclusive, KB-V1 cytotox 13µM, KB-3-1 tox inconclusive
Cc1c(C(=S)Nc2ccccc2)cnn1-c1ccccc1	KB-V1 cytotox 21µM
CCOC(=O)C1=C(CSc2nc3ccccc3s2)NC(=O)NC1c1cc(C)ccc1C (stereo not given)	HT1080-NT tox inconclusive, MCF10A rereplic inconclusive, SW480 rerep 18µM
CCN1CCN(c2nnc(-c3ccccc3)c3ccccc23)CC1	KB-V1 cytotox inconclusive
COc1ccc(-c2coc3cc4oc(=O)cc(-c5ccccc5)c4cc23)cc1F	HT1080-NT tox 6.51µM, MCF10A rereplic 6.51µM, SW480 rerep inconclusive, HT1080 IDH1KD tx 3.66µM, KB-V1 cytotox inconclusive, KB-3-1 tox 2.91µM
CC1(c2nnc(-c3ccccc3)o2)CC(c2ccc(Cl)cc2)=NO1 (stereo not given)	none
O=S(=O)(Nc1cccnc1Cl)c1ccc(F)cc1	none
FC(F)(F)c1ccc(/C=N/N2CCN(Cc3cccc4ccccc34)CC2)cc1	none
Cn1c(=O)c(C(=O)COC(=O)c2cc(-c3ccco3)nc3ccccc23)c(N)n(Cc2ccccc2)c1=O	MCF10A rereplic 23µM, SW480 rerep inconclusive (no result: HT1080-NT tox, HT1080 IDH1KD tx, KB-V1 cytotox, KB-3-1 tox)
Cc1ccc(OCC(=O)N/N=C/c2ccc([N+](=O)[O-])o2)cc1	HT1080-NT tox inconclusive, HT1080 IDH1KD tx inconclusive, KB-V1 cytotox inconclusive
Cc1ccccc1NC(=O)N1c2ccccc2CC1C (stereo not given)	none
CC(C)Cc1ccc(C(C)C(=O)Nc2ccccc2O)cc1 (stereo not given)	HT1080-NT tox 3.7µM, HT1080 IDH1KD tx 23µM, KB-V1 cytotox inconclusive, KB-3-1 tox 21µM
COC(=O)c1cc(=O)nc(NN=C2c3ccccc3-c3ccccc32)s1	HT1080-NT tox inconclusive, HT1080 IDH1KD tx inconclusive (no result: MCF10A rereplic, SW480 rerep)
CCC(=O)N1CCc2cc(Br)cc(S(=O)(=O)CCC(=O)NCc3ccc(C)cc3)c21	none (no result: HT1080-NT tox, MCF10A rereplic, SW480 rerep, HT1080 IDH1KD tx)
O=C(O)CCCNC(=O)c1cncc(Br)c1	none
COc1ccc(Cc2noc(-c3ccc(OC)c(OC)c3)n2)cc1OC	MCF10A rereplic inconclusive, SW480 rerep inconclusive, KB-V1 cytotox 12µM
O=[N+]([O-])c1ccc(NS(=O)(=O)c2ccc(Cl)c(Cl)c2)cc1	HT1080-NT tox 16µM, HT1080 IDH1KD tx 18µM, KB-V1 cytotox inconclusive, KB-3-1 tox inconclusive (no result: MCF10A rereplic, SW480 rerep)
O=C(O)c1cccc(NC2=C(n3nnc4ccccc43)C(=O)c3ccccc3C2=O)c1	none
COc1ccc2cc([C@H](C)C(=O)OCc3cn(CC(=O)c4ccc(O)cc4)nn3)ccc2c1	none
CCC(C)c1ccc(NC(=O)C2=CC=CN3CCS(=O)(=O)N=C23)cc1 (stereo not given)	KB-3-1 tox inconclusive
CCOn1c(=O)c(-c2cccc(Br)c2)[n+]([O-])c2ccccc21	none
COc1cccc(C(=O)Nc2nnc(C(C)C)s2)c1	none
Cc1ccc(S(=O)(=O)c2cc3c(=O)n4ccccc4nc3n(CCc3ccccc3)c2=N)cc1	MCF10A rereplic inconclusive, SW480 rerep inconclusive
NCCc1c(-c2ccccc2)n(-c2ccccc2)c2ccccc12	HT1080-NT tox 15µM, MCF10A rereplic inconclusive, SW480 rerep inconclusive, HT1080 IDH1KD tx 21µM, KB-V1 cytotox inconclusive
Cc1cccc(N2C(=O)CS(=O)(=O)C23C(=O)N(Cc2c(F)cccc2Cl)c2ccccc23)c1 (stereo not given)	KB-V1 cytotox 5.8µM (no result: HT1080-NT tox, MCF10A rereplic, SW480 rerep, HT1080 IDH1KD tx)
C=CCn1c(=O)[nH]c2cc(C(=O)N3CCN(c4cccc(Cl)c4)CC3)ccc2c1=O	KB-V1 cytotox 12µM, KB-3-1 tox inconclusive
NC(N)=N/N=C/c1ccc(OCc2ccccc2)c(OCc2ccccc2)c1	HT1080-NT tox 23.1µM, MCF10A rereplic 11.6µM, HT1080 IDH1KD tx 18.4µM, KB-3-1 tox inconclusive
CN(Cc1ccccc1)c1nc(N)c([N+](=O)[O-])c(NCc2ccccc2)n1	HT1080-NT tox inconclusive, MCF10A rereplic inconclusive, HT1080 IDH1KD tx inconclusive, KB-V1 cytotox 18µM, KB-3-1 tox inconclusive
O=C(NC1CCCCCCC1)c1ccccc1O	none
Cc1cc(C(=O)COc2cccnc2[N+](=O)[O-])c(C)n1Cc1ccco1	HT1080-NT tox inconclusive, MCF10A rereplic inconclusive, SW480 rerep inconclusive, HT1080 IDH1KD tx 21µM, KB-V1 cytotox inconclusive, KB-3-1 tox inconclusive
FC(F)(F)c1cccc(N2CCN(c3nnnn3-c3ccccc3)CC2)c1	KB-V1 cytotox inconclusive
O=C(Nc1ccc2c(c1)OCCO2)c1ccc(Br)c(S(=O)(=O)N2CCOCC2)c1	MCF10A rereplic inconclusive, KB-V1 cytotox inconclusive
CCCC1=C(C(=O)OCC)C(c2ccccc2OC)NC(=O)N1 (stereo not given)	none
O=C1Nc2ccccc2/C1=C/c1cnc(-c2ccccc2)[nH]1	HT1080-NT tox inconclusive, HT1080 IDH1KD tx inconclusive
CC(=O)c1c(C)[nH]c(C(=O)CSc2nnc(-c3ccco3)n2Cc2ccccc2)c1C	KB-V1 cytotox 18µM
N#Cc1ccc(Oc2ccc(-c3nc4ccccc4nc3-c3ccccc3)cc2)cc1C#N	KB-V1 cytotox 20.6µM
CCOc1cccc(CNCc2ccncc2)c1	MCF10A rereplic inconclusive
CCS(=O)(=O)N1CCCC(C(=O)NCCc2ccc(C)cc2)C1 (stereo not given)	SW480 rerep 13µM, KB-V1 cytotox inconclusive
O=C(NC(=S)Nc1ccc(Cc2ccncc2)cc1)c1ccccc1	MCF10A rereplic inconclusive, KB-V1 cytotox 18.4µM, KB-3-1 tox inconclusive
COc1cccc(NC(=O)N2CCCC(C(=O)Nc3ccccc3OC)C2)c1 (stereo not given)	KB-V1 cytotox 20.6µM
NC(COCc1ccccc1)c1csc(Nc2ccc(C(=O)c3ccccc3)cc2)n1 (stereo not given)	HT1080-NT tox 18.4µM, HT1080 IDH1KD tx inconclusive (no result: MCF10A rereplic, SW480 rerep)
CCN(CC(O)Cn1c2ccccc2c2ccccc21)S(=O)(=O)c1ccc(F)cc1 (stereo not given)	HT1080-NT tox inconclusive, SW480 rerep inconclusive, HT1080 IDH1KD tx inconclusive, KB-V1 cytotox 11.6µM, KB-3-1 tox inconclusive
NC(=O)Nc1ccc2c(c1)OCCO2	none

Screens from PubChem.
